# Data from the supplement of paper PMC11732987, “Enantioselective OTUD7B fragment discovery through chemoproteomics screening and high-throughput optimisation” (Communications Chemistry, 2025).
# Values without a mark were called inactive.
# Experiments:
# Assay in all cases: log2 ratio of Biotin-Ahx-Ub-VS probe labelling (fragment/DMSO); higher = less target engagement (more negative = stronger competition), active = hit call of the paper (q ≤ 0.05, log2 ratio ≤ -1)
# Conditions in all cases: compound concentration: 200 uM; treatment time: 3 h
# ALG13 = molecular target: T1, ALG13 (UniProt Q9NP73)
# T1 sequence (whole entry): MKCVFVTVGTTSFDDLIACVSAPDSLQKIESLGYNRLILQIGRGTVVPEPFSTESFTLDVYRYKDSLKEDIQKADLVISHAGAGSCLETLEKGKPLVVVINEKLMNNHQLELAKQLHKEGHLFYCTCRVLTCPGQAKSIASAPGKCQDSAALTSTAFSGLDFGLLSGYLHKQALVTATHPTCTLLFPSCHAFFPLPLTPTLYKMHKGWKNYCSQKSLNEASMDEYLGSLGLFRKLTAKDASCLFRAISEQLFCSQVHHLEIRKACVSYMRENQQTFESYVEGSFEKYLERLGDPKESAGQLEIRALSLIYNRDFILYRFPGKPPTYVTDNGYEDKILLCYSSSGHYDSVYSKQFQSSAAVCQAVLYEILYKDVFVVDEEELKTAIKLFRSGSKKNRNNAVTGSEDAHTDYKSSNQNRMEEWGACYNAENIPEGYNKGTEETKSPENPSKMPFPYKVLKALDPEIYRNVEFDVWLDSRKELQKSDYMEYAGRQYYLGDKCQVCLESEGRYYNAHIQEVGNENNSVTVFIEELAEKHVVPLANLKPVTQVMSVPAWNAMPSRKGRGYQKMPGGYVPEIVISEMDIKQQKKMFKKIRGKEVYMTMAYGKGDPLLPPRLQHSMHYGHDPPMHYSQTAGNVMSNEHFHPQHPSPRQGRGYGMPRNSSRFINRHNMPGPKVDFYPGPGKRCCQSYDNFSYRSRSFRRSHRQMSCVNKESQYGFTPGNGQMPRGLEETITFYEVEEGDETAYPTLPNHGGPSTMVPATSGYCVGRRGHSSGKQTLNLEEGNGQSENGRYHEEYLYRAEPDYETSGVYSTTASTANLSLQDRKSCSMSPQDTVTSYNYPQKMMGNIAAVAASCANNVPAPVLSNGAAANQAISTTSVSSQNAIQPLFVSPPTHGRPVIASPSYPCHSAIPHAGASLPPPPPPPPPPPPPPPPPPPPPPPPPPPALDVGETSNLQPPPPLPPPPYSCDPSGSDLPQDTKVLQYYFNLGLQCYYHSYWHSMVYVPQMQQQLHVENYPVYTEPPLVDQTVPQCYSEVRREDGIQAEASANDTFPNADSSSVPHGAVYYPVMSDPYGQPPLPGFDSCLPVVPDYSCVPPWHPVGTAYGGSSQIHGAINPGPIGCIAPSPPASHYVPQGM
# Procedure, shortened: (§1)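 Labelling with Biotin-Ahx-Ub-VS (0.5 µM final, 1 h) followed a 3 h triplicate treatment of HEK293T lysate (495 µg per sample, Tris/CHAPS/IGEPAL buffer with protease inhibitors) with fragment at 200 µM or vehicle. Labelled DUBs were NeutrAvidin-enriched, digested with LysC and trypsin, and run by diaPASEF LC-MS/MS. The values, average log2 fragment/vehicle ratios by unpaired t-test, come from global-median-normalised Spectronaut label-free quantities. Proteins with ≥2 unique peptides were used.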
# ATXN3 = ATXN3 (UniProt P54252)
# Procedure, shortened: as §1
# BAP1 = molecular target: T2, BAP1 (UniProt Q92560)
# T2 sequence (whole entry): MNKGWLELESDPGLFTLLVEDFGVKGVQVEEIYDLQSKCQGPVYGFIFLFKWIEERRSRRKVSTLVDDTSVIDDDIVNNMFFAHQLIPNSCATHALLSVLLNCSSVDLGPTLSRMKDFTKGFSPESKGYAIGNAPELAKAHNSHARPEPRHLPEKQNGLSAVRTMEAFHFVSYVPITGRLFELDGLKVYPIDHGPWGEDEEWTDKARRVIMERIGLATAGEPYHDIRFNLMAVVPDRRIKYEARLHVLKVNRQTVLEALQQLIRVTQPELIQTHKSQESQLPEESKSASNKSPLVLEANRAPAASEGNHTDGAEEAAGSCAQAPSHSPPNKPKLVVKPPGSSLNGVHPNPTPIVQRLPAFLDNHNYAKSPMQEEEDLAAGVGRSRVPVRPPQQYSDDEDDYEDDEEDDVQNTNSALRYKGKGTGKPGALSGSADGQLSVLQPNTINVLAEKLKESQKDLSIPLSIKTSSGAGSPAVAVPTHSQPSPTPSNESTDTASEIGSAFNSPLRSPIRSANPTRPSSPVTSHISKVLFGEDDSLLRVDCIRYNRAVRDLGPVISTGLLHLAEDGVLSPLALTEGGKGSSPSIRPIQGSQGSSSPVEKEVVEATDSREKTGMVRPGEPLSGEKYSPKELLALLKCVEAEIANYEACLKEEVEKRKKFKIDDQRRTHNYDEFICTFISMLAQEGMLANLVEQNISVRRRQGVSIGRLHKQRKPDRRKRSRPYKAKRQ
# Procedure, shortened: as §1
# EIF3F = EIF3F (UniProt O00303)
# Procedure, shortened: as §1
# EIF3H = EIF3H (UniProt O15372)
# Procedure, shortened: as §1
# FAM105A = molecular target: T3, FAM105A (UniProt Q9NUU6)
# T3 sequence (whole entry): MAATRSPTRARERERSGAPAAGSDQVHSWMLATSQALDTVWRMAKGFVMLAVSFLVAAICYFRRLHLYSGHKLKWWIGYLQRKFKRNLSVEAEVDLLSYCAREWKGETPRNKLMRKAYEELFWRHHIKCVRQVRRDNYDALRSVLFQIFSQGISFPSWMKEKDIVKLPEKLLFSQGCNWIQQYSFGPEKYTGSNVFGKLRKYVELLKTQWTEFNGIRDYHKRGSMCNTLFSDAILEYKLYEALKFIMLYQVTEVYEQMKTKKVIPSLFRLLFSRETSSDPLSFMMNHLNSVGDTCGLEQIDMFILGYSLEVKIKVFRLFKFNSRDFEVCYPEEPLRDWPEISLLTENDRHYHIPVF
# Procedure, shortened: as §1
# OTUB1 = OTUB1 (UniProt Q96FW1)
# Procedure, shortened: as §1
# OTUD4 = molecular target: T4, OTUD4 (UniProt Q01804)
# T4 sequence (whole entry): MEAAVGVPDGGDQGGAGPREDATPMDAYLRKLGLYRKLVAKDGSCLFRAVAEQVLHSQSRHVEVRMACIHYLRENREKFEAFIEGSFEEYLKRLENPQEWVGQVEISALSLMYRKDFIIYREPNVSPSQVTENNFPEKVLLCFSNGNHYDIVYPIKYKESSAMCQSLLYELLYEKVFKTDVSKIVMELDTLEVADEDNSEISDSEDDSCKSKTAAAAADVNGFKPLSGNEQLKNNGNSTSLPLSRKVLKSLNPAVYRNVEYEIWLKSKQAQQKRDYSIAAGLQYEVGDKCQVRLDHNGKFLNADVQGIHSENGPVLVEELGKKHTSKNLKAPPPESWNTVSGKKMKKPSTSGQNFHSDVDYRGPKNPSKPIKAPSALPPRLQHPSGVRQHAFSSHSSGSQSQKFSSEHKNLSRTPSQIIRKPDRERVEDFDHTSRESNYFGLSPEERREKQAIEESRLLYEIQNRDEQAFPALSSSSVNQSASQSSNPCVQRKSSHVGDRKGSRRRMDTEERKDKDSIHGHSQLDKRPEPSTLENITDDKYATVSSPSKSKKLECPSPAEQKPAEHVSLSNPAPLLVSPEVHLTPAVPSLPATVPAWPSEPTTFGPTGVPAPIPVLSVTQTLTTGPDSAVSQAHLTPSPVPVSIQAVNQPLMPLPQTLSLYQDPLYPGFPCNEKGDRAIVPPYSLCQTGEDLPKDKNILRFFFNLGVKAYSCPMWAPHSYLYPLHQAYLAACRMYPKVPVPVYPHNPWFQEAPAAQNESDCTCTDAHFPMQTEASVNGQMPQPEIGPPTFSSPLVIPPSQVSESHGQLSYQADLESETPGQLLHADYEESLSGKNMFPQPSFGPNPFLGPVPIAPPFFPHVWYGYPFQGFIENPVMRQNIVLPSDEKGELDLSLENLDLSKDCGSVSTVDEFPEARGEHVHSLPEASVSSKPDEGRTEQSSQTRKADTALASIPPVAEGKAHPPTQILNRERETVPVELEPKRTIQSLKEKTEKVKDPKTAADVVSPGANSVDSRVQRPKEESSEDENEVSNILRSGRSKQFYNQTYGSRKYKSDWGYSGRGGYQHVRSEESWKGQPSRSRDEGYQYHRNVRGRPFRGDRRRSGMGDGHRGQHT
# Procedure, shortened: as §1
# OTUD5 = molecular target: T5, OTUD5 (UniProt Q96G74)
# T5 sequence (whole entry): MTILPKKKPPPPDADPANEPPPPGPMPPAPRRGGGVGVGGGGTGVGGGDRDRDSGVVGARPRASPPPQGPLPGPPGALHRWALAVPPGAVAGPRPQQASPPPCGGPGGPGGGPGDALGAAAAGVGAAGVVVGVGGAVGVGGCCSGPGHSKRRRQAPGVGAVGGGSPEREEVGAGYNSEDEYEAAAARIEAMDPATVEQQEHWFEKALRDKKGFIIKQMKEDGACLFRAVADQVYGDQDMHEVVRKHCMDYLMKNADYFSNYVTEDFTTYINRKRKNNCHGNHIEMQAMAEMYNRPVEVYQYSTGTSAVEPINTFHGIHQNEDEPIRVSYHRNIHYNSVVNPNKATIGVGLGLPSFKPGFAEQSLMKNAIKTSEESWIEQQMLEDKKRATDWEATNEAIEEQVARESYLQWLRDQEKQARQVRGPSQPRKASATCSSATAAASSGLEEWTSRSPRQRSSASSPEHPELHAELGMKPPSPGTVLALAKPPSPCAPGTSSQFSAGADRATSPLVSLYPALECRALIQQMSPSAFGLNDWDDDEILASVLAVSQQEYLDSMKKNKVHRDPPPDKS
# Procedure, shortened: as §1
# EIF3H, sequence (O15372 whole entry): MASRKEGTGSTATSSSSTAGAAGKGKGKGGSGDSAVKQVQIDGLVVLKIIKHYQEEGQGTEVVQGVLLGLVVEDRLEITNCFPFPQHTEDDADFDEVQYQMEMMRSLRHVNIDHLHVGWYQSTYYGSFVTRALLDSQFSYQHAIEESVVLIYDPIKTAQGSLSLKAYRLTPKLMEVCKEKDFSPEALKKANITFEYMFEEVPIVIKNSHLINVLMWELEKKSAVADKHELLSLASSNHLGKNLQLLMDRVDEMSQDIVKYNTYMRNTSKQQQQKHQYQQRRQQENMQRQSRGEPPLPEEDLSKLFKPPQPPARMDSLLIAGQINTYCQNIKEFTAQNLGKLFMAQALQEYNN
# OTUB1, sequence (Q96FW1 whole entry): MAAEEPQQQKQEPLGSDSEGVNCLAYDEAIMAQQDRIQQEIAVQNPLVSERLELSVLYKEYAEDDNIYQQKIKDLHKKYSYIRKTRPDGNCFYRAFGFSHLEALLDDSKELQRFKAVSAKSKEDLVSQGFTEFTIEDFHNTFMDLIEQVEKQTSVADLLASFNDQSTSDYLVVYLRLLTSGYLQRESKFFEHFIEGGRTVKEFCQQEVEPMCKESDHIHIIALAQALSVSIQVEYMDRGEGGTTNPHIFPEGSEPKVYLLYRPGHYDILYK
# EIF3F, sequence (O00303 whole entry): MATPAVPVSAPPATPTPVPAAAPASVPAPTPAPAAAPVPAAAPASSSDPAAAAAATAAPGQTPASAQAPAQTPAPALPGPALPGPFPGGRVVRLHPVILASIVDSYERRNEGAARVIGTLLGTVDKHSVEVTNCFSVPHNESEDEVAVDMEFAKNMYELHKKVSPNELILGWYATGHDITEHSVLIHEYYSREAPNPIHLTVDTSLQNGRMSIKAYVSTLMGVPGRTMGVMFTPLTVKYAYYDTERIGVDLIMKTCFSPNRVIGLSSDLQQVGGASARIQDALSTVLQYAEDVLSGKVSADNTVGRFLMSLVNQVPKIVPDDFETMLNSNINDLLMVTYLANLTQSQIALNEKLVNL
# ATXN3, sequence (P54252 whole entry): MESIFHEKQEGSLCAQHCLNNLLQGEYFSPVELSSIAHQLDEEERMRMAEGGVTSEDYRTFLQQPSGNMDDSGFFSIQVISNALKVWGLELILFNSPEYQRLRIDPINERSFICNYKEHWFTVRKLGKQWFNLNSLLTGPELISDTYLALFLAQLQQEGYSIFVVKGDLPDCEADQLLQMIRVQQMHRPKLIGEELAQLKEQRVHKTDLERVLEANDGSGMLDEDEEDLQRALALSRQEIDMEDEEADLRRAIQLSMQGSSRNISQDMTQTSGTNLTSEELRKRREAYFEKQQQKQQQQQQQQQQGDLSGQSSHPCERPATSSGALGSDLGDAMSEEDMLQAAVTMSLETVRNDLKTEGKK
structure (smiles),measurement,setting,value
COCC[C@@H](NC(=O)CCl)c1ccccc1,log2 ratio of Biotin-Ahx-Ub-VS probe labelling,ALG13,-0.555
same,log2 ratio of Biotin-Ahx-Ub-VS probe labelling,ATXN3,-0.208
same,log2 ratio of Biotin-Ahx-Ub-VS probe labelling,BAP1,-1.89 (active)
same,log2 ratio of Biotin-Ahx-Ub-VS probe labelling,EIF3F,-0.137
same,log2 ratio of Biotin-Ahx-Ub-VS probe labelling,EIF3H,-0.017
same,log2 ratio of Biotin-Ahx-Ub-VS probe labelling,FAM105A,0.268
same,log2 ratio of Biotin-Ahx-Ub-VS probe labelling,OTUB1,-0.131
same,log2 ratio of Biotin-Ahx-Ub-VS probe labelling,OTUD4,-0.138
same,log2 ratio of Biotin-Ahx-Ub-VS probe labelling,OTUD5,-0.197
